Results: PMC9838217, “Structure of SALL4 zinc finger domain reveals link between AT-rich DNA binding and Okihiro syndrome”
Positions count from the first letter of the chain named.

What was measured:
[1] = target: T1, SALL4 ZFC4 R900W (HT-SELEX) (Mus musculus, UniProt Q8BX22 870-940, R900W); assay: HT-SELEX; high values mean tight binding; conditions: protein: recombinant; vector His6-GST; dsDNA, one strand shown
T1 sequence: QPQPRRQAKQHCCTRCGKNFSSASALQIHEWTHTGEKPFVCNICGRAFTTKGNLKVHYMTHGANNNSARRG
Method in brief: (§1)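 Library DNA (1.5 µg in cycle one, 200 ng in later cycles) was incubated with 1 µg of purified recombinant mouse SALL4 zinc finger cluster 4, residues 870–940, in 100 µl buffer (10 mM Tris–HCl pH 7.5, 50 mM NaCl, poly(dI-dC), DTT) at room temperature for 10 min. Up to 6 rounds of Ni2+ bead capture, washing, PCR amplification and reselection were run in triplicate. Reads from MiSeq sequencing were scanned for 6-mers. For each canonical k-mer, binding signal is its read fraction as fold change versus the original random library.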

[2] = target: T2, SALL4 ZFC4 G921D (HT-SELEX) (Mus musculus, UniProt Q8BX22 870-940, G921D); assay: HT-SELEX; high values mean tight binding; conditions: protein: recombinant; vector His6-GST; dsDNA, one strand shown
T2 sequence: T1 sequence with W31R, G52D
Method in brief: as §1

Sequence	binding signal [1] [fold-change vs cycle 0]	binding signal [2] [fold-change vs cycle 0]
CCCACC	0.282 ± 0.00918	0.397 ± 0.0572
CCCCCG	0.133 ± 0.00946	0.239 ± 0.0586
GGAATA	1.41 ± 0.0506	1.35 ± 0.0751
GCATTA	1.09 ± 0.0461	1.15 ± 0.019
TGCCCA	0.29 ± 0.00772	0.437 ± 0.0679
GCTCCC	0.239 ± 0.0043	0.357 ± 0.0785
CGGGTC	0.212 ± 0.0149	0.342 ± 0.0694
GGGCTA	0.35 ± 0.0254	0.487 ± 0.0896
GCCCAA	0.245 ± 0.0152	0.387 ± 0.0671
AGTGGC	0.299 ± 0.0198	0.455 ± 0.0604
ACACGC	0.297 ± 0.0275	0.43 ± 0.0602
CGCGGC	0.0238 ± 0.000376	0.0986 ± 0.055
CGCTAG	0.338 ± 0.0234	0.465 ± 0.071
CGCCGC	0.0234 ± 0.0032	0.091 ± 0.0475
CACGGG	0.253 ± 0.0129	0.366 ± 0.0584
AGCCAC	0.315 ± 0.0294	0.473 ± 0.0855
AGGCGG	0.136 ± 0.00959	0.264 ± 0.0731
GGCGGA	0.12 ± 0.0101	0.238 ± 0.0604
CTGGCC	0.139 ± 0.00982	0.255 ± 0.0712
GAACGC	0.308 ± 0.012	0.446 ± 0.0568

Sequence	binding signal [1] [fold-change vs cycle 0]	binding signal [2] [fold-change vs cycle 0]
AACGCC	0.242 ± 0.0243	0.377 ± 0.0751
CGCCCG	0.0459 ± 0.011	0.128 ± 0.0586
TGCGCA	0.136 ± 0.00666	0.263 ± 0.0848
CCAGCA	0.359 ± 0.0242	0.477 ± 0.0744
GCGCGA	0.0544 ± 0.00435	0.152 ± 0.0576
CCCTCG	0.278 ± 0.0226	0.388 ± 0.0906
GTCGCA	0.215 ± 0.0161	0.341 ± 0.0831
GGCGAA	0.216 ± 0.00992	0.36 ± 0.0782
CGACGC	0.0904 ± 0.00963	0.193 ± 0.0701
CGCCAC	0.103 ± 0.0044	0.216 ± 0.0502
CCCGAG	0.2602 ± 0.00145	0.386 ± 0.0692
GCCAGC	0.102 ± 0.00774	0.211 ± 0.0594
ATGCCC	0.331 ± 0.00967	0.475 ± 0.0568
TCCGCA	0.269 ± 0.0199	0.408 ± 0.0556
CACCCC	0.309 ± 0.0175	0.407 ± 0.058
CACCGG	0.216 ± 0.0195	0.331 ± 0.0683
CCGCGG	0.0426 ± 0.00565	0.128 ± 0.0621
TCGTAA	1.29 ± 0.0564	1.25 ± 0.113
CGGCAG	0.106 ± 0.00823	0.214 ± 0.0627
GTGTTA	1.37 ± 0.0667	1.31 ± 0.0659

Sequence	binding signal [1] [fold-change vs cycle 0]	binding signal [2] [fold-change vs cycle 0]
GCGAGA	0.334 ± 0.0226	0.472 ± 0.0669
GCCAAC	0.279 ± 0.0168	0.415 ± 0.0905
GAACTA	1.48 ± 0.0646	1.37 ± 0.112
ACGCCC	0.137 ± 0.0108	0.25 ± 0.0577
ACGAAT	1.26 ± 0.0589	1.24 ± 0.0791
CCGGAC	0.195 ± 0.02	0.305 ± 0.0661
GACAGC	0.361 ± 0.0178	0.491 ± 0.0963
GCGGAC	0.125 ± 0.0161	0.239 ± 0.0553
ACGCCG	0.0708 ± 0.0067	0.183 ± 0.0752
AGCCCC	0.191 ± 0.0184	0.329 ± 0.0672
GCGACC	0.112 ± 0.0125	0.237 ± 0.0806
ACCATA	1.42 ± 0.0261	1.36 ± 0.0475
GGCCAC	0.126 ± 0.019	0.253 ± 0.0792
CATCGC	0.317 ± 0.0166	0.45 ± 0.0668
AGAGGC	0.355 ± 0.0197	0.484 ± 0.0611
CGCTAC	0.3 ± 0.026	0.426 ± 0.0556
CGGGCA	0.116 ± 0.00794	0.223 ± 0.0617
GCGCAC	0.0689 ± 0.0069	0.167 ± 0.0842
AGTGCC	0.287 ± 0.0119	0.444 ± 0.0567
